Assay in all cases: NCI-60 one-dose screen, 48 h (100 = growth as untreated, 0 = no growth, -100 = all killed)
What all share (settings): 10 µM unless noted

Assay [1] deals with DU-145 prostate.
Assay [2] has as its system K-562 leukemia.
In assay [3] the test system is MALME-3M melanoma.
The test system of assay [4] is MDA-MB-231 breast.
Assay [5] concerns RXF 393 renal.
The subject of assay [6] is SF-268 CNS.
In assay [7] the test system is SF-295 CNS.
Assay [8] relates to SF-539 CNS.
The subject of assay [9] is UACC-257 melanoma.
Assay [10] relates to M14 melanoma.
For assay [11], the system named is HCT-15 colon.
Assay [12] has as its system HT29 colon.
Assay [13] has as its system SNB-75 CNS.
Assay [14] relates to SNB-19 CNS.
Assay [15] has as its system U251 CNS.
In assay [16] the test system is PC-3 prostate.
Assay [17] concerns SK-MEL-5 melanoma.
The test system of assay [18] is UACC-62 melanoma.
The subject of assay [19] is LOX IMVI melanoma.
In assay [20] the test system is SK-MEL-28 melanoma.

This is part of a sample that, as a whole, favours compounds with a hit. Of some 83,000 tested, about 20% had one in any assay.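 The test compound was applied at a single concentration to cells in 96-well plates for 48 hours, and percent growth was recorded.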 Values without a mark were called inactive. The source made the active and inactive calls. Rule for the calls: active = growth percent below 10; inactive = the rest.

As to `CCCCC[C@@H]1C/C=C(\C)[C@@H](O)C(C)(C)C(=O)[C@@H](C)/C=C(\C)[C@@H]2C[C@H](O)C[C@](O)(CC(=O)O1)O2`, the growth in assay [1] was 41.3%; in assay [2], 13.6%; in [3], 34.9%; in assay [4] it was 83.4%; in [5] it was 68%; in assay [6], 43.1%. Also, the growth in [7] is 11%; in [8] it was 73.8%; in assay [9] it was 1.3% (active); in [10], 49.6%; in assay [11], 38.4%; in assay [12] it was 50.4%. For the same compound, the growth was 32.9% in assay [13]; 37.2% in assay [14]; 61.2% in assay [15]; 21.4% in [16]; -17.6% (active) in assay [17]; 55.8% in [18]. The figures for the growth in assay [19] and in assay [20] were 50.9% and 76.3%, respectively.
As for `CCCCCCCCCc1ccc(C(=O)Nc2cc(C)ccc2C(=O)OC)cc1`, the growth in [1] was 119%; in [2], 98.8%; in [3], 99.8%; in [4] it was 103%; in assay [5], 117%; in assay [6], 116%. Moreover, the growth in assay [7] is 103%; in assay [8], 112%; in assay [9] it was 106%; in [10], 105%; in assay [11], 103%; in [12] it was 98.9%. Besides, the growth in assay [13] was 117%; in [14], 106%; in [15], 112%; in [16], 105%; in [17], 102%; in assay [18] it was 83.7%. Further, the growth in assay [19] was 102%; in [20] it was 107%.
For the compound `COc1cc(C2CC(c3ccc(F)cc3)=Nc3c(N)nc(N)nc3N2)ccc1Oc1nc(Nc2ccc(F)cc2)nc(N(C)C)n1` (stereo not given), the growth in assay [1] is 55.8%; in assay [2] it was 15.5%; in assay [3] it was 52.5%; in assay [4], 44.2%; in [5], 17.2%; in assay [6], 63.4%. The growth in assay [7] is 40.3%; in [8], 69.6%; in [9], 38.7%; in assay [10], 56.6%; in assay [11] it was 35.7%; in [12] it was 22.1%. In addition, the growth in assay [13] is 58.3%; in assay [14], 65.1%; in assay [15] it was 52.9%; in assay [16] it was 27%; in assay [17], -94.3% (active); in assay [18], 73.4%. Moreover, the growth was 38.5% in [19] and 84.2% in assay [20].
Regarding `C/C(=N/O)c1ccc(NC(=O)CSc2nnc(-c3ccc4nc(-c5ccc(Cl)cc5)[nH]c4c3)o2)cc1`, the growth in assay [1] is 44.3%; in assay [2], 19.4%; in assay [3], -4.58% (active); in assay [4], 36%; in assay [5], -40.6% (active); in assay [6] it was 70.8%. The growth is 97.6% in assay [7]; 43% in assay [8]; 97.4% in [9]; 22.2% in assay [10]; 99.1% in [11]; 93.2% in assay [12]. The growth in [13] was 55.8%; in assay [14], 20.8%; in [15], -58.8% (active); in assay [16] it was 41%; in [17], 11%; in [18] it was 10.5%. Also, the results for the growth in assay [19] and in [20] were -64.4% (active) and -61.5% (active), respectively.
With `COc1ccc(OC)c(Cn2cc(C#N)c(N)c2C(=O)c2ccc(Br)cc2)c1`, the growth in assay [1] is 79.1%; in assay [2], 15.2%; in [3], 42.6%; in [4], 60.7%; in assay [5] it was 41.8%; in [6] it was 68.5%. The growth in [7] was 39.1%; in assay [8] it was 47.7%; in assay [9] it was 55.6%; in assay [10], 33.8%; in assay [11], 26.2%; in [12], 4.97% (active). The growth in assay [13] was 50.4%; in assay [14], 55.3%; in assay [15], 26.3%; in assay [16] it was 66%; in assay [17] it was 26.6%; in assay [18], 29.9%. In addition, the growth in assay [19] was 49.6%; in assay [20], 54.3%.
As to `COc1cc(/C=N/NC(=O)c2ccc(OCc3nc4ccc(Cl)cc4[nH]3)cc2)cc(OC)c1OC`, the growth in [1] is 64.5%; in [2] it was 14.7%; in [3], 14.1%; in assay [4], 52.8%; in [5], -26.2% (active); in [6], 70%. In addition, the growth in [7] is 13.2%; in assay [8], 30.2%; in assay [9], 42.3%; in assay [10], 42.6%; in [11], 37.4%; in assay [12] it was 21.4%. For the same compound, the growth in assay [13] was 123%; in assay [14] it was 55.5%; in [15] it was 52.8%; in assay [16], 35.5%; in assay [17], -19.9% (active); in [18], 16.7%. The growth was 26% in assay [19] and 32.4% in [20].
Consider `O=C(Nc1nc2ccc([N+](=O)[O-])cc2s1)Nc1ccc(Cl)cc1Cl`, for which the growth in assay [1] is 64.1%; in assay [2], 24.6%; in assay [3] it was 52.4%; in assay [4] it was 1.5% (active); in assay [5], 20%; in assay [6], 66.1%. Besides, the growth in assay [7] is 17.2%; in assay [8] it was 11.7%; in [9] it was 60.3%; in [10], 77.9%; in assay [11] it was 49.1%; in assay [12] it was 64.7%. For the same compound, the growth in [13] was -24.4% (active); in [14], 46.6%; in assay [15], 11.4%; in assay [16], 47.3%; in [17] it was 27.5%; in [18], 56%. The figures for the growth in [19] and in assay [20] were 34.8% and 79.5%, respectively.
For `COc1cc(C2CC(c3ccc(C(F)(F)F)cc3)=Nc3c(N)nc(N)nc3N2)ccc1Oc1nc(Nc2ccc(F)cc2)nc(N(C)C)n1` (stereo not given), the growth is 59.9% in assay [1]; 7.52% (active) in assay [2]; 65.3% in [3]; 29.5% in assay [4]; 3.99% (active) in assay [5]; 53.3% in assay [6]. Besides, the growth is 36.6% in [7]; 51.4% in [8]; 50.3% in [9]; 28.2% in assay [10]; 18.5% in [11]; 3.28% (active) in assay [12]. The growth in assay [13] is 46.6%; in assay [14], 49.3%; in assay [15], 41.4%; in assay [16] it was 30.7%; in assay [17] it was 23.9%; in [18], 86.3%. In addition, the values for the growth in assay [19] and in assay [20] were -17.6% (active) and 71.5%, respectively.
